Measured values from PubChem BioAssay AID1159607 (Small Molecule Screening Facility, UW Madison, 2016).
Several values for one entry are separate records, joined by “and”; a condition that tells them apart may be missing. Identical values can stand only once. About 400 (0.57%) of roughly 70,000 compounds were called active. No stated cut-off is given here; in the data, active means FP signal below about 40; inactive means the rest. Only a selection was taken, and actives are over-represented in it overall.

tested on: RMI core complex (RMI1/RMI2) binding to FANCM MM2 peptide, human; test: disruptors of RMI1/RMI2 association with MM2 peptide – biochemical, fluorescence polarization, human, primary screen (AID 1159607); settings: RMI core complex with F-MM2 peptide, at 33 µM, stronger effect = lower value

| Structure (SMILES) | FP signal (polarization) |
| --- | --- |
| COc1ccc2c(c1O)-c1cccc3c1[C@@H](C2)N(C)CC3 | 57 (inactive) |
| CN1CCc2cc3c(cc2[C@H]1[C@@H]1OC(=O)c2c1ccc1c2OCO1)OCO3 | 67 (inactive) and 61 (inactive) |
| CSC(=NCc1ccccc1Cl)N/C(N)=N/[N+](=O)[O-] | 58 (inactive) |
| CC(=O)O[C@H]1CC[C@@]2(C)C(=CCC3C2CC[C@]2(C)C(=O)CCC32)C1 (stereo not given in full) | -6 (active) |
| CNC(=O)O/N=C\C(C)(C)SC | 58 (inactive) |
| NCC(O)c1ccc(O)cc1 (stereo not given) | -18 (active) and 54 (inactive) and 46 (inactive) |
| CC12CCC3C(CCC4CC(O)CCC43C)C1C/C(=C\c1ccccc1Cl)C2=O (stereo not given) | 62 (inactive) |
| CC(=O)NS(=O)(=O)c1ccc(NC(=O)c2cccn(Cc3cccc([N+](=O)[O-])c3)c2=O)cc1 | 51 (inactive) |
| c1cncc(OCC2=NCCN2)c1 | 51 (inactive) |
| CC(=O)NBr | 53 (inactive) |
